The results in this text go back to PubChem BioAssay AID1159580 (chemical genetic matrix, 2015).

Structures are written as SMILES. About 2,000 (36%) of roughly 5,500 compounds were called active. Not shown: some 18% with an inconclusive outcome. Some of the results follow. A number with no mark means an inactive call. Cut-off read from the data, not from the text of the source: active = normalized growth mostly below about 0.91 (no sharp cut-off); inconclusive = no clear call, values can overlap the other calls; inactive = mostly above about 0.92.

The experiment can be described thus: chemical genetic growth profiling, strain panel (AID 1159580).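 Note: tested at 20 µM; growth read once vehicle control cultures reached saturation at 30 °C; 1 = growth at the plate median or of vehicle wells; lower values mean less growth of the strain.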 The following applies: growth OD.
[1] abbreviates: S. cerevisiae deletion strains, locus YAL013W, strain DEP1, hits give low values.
The mark [2] stands for this setting: S. cerevisiae deletion strains, locus YBR229C, strain ROT2, hits give low values.
Setting [3] is: S. cerevisiae deletion strains, locus YDL101C, strain DUN1, hits give low values.
Setting [4] is: S. cerevisiae deletion strains, locus YDR150W, strain NUM1, hits give low values.
[5] abbreviates: S. cerevisiae deletion strains, locus YEL061C, strain CIN8, hits give low values.
The mark [6] stands for this setting: S. cerevisiae deletion strains, locus YGR078C, strain PAC10, hits give low values.
The mark [7] stands for this setting: S. cerevisiae deletion strains, locus YHR030C, strain SLT2, hits give low values.
The mark [8] stands for this setting: S. cerevisiae deletion strains, locus YHR087W, strain rtc3, hits give low values.
[9] abbreviates: S. cerevisiae deletion strains, locus YJL187C, strain SWE1, hits give low values.
[10] abbreviates: S. cerevisiae deletion strains, locus YJR043C, strain POL32, hits give low values.
The mark [11] stands for this setting: S. cerevisiae deletion strains, locus YJR075W, strain HOC1, hits give low values.
Setting [12] is: S. cerevisiae deletion strains, locus YLR039C, strain RIC1, hits give low values.
Setting [13] is: S. cerevisiae deletion strains, locus YLR058C, strain SHM2 (second series), hits give low values.
The mark [14] stands for this setting: S. cerevisiae deletion strains, locus YLR085C, strain ARP6, hits give low values.
Setting [15] is: S. cerevisiae deletion strains, locus YLR262C, strain YPT6, hits give low values.
Setting [16] is: S. cerevisiae deletion strains, locus YML094W, strain GIM5, hits give low values.
[17] abbreviates: S. cerevisiae deletion strains, locus YMR219W, strain ESC1, hits give low values.
Where [18] appears, read: S. cerevisiae deletion strains, locus YMR263W, strain SAP30, hits give low values.
The mark [19] stands for this setting: S. cerevisiae deletion strains, locus YNL153C, strain GIM3, hits give low values.
[20] abbreviates: S. cerevisiae deletion strains, locus YNL298W, strain CLA4 (second series), hits give low values.
Setting [21] is: S. cerevisiae deletion strains, locus YNL322C, strain KRE1, hits give low values.
Setting [22] is: S. cerevisiae deletion strains, locus YNR030W, strain Alg12, hits give low values.
Where [23] appears, read: S. cerevisiae deletion strains, locus YOL006C, strain TOP1, hits give low values.
The mark [24] stands for this setting: S. cerevisiae deletion strains, locus YPL055C, strain LGE1, hits give low values.
The mark [25] stands for this setting: S. cerevisiae deletion strains, locus YPL241C, strain CIN2, hits give low values.
The mark [26] stands for this setting: S. cerevisiae deletion strains, locus YPR135W, strain CTF4, hits give low values.
Where [27] appears, read: S. cerevisiae deletion strains, locus YAL040C, strain CLN3, hits give low values.
[28] abbreviates: S. cerevisiae deletion strains, locus YCL061C, strain MRC1 (second series), hits give low values.
Setting [29] is: S. cerevisiae deletion strains, locus YDR363W, strain ESC2, hits give low values.
The mark [30] stands for this setting: S. cerevisiae deletion strains, locus YER002W, strain NOP16, hits give low values.
The mark [31] stands for this setting: S. cerevisiae deletion strains, locus YGR229C, strain SMI1, hits give low values.
Where [32] appears, read: S. cerevisiae deletion strains, locus YMR307W, strain GAS1, hits give low values.
[33] abbreviates: S. cerevisiae deletion strains, locus YNL175C, strain NOP13, hits give low values.
Where [34] appears, read: S. cerevisiae deletion strains, locus YNL197C, strain WHI3, hits give low values.
The mark [35] stands for this setting: S. cerevisiae deletion strains, locus YNL224C, strain SQS1, hits give low values.
The mark [36] stands for this setting: S. cerevisiae deletion strains, locus YOR083W, strain WHI5 (second series), hits give low values.

Take `O=C(NNC(=O)c1ccccc1[N+](=O)[O-])c1ccc(Cl)cc1`: the normalized growth under setting [1] is 1.02; the normalized growth under setting [2] is 1.03; the normalized growth (S. cerevisiae deletion strains, locus YCL061C, strain MRC1, hits give low values) was 1.02; the normalized growth under setting [3] is 0.981; the normalized growth under setting [4] is 0.904; the normalized growth under setting [5] was 1.01. Besides, the normalized growth was 0.995 under setting [6]; 1.14 under setting [7]; 0.994 under setting [8]; 1 under setting [9]; 0.869 (active) under setting [10]; 0.991 under setting [11]. Also, the normalized growth (S. cerevisiae deletion strains, locus YKL190W, strain CNB1, hits give low values) was 1.01; the normalized growth under setting [12] is 1.03; the normalized growth under setting [13] was 1.01; the normalized growth under setting [14] was 1.05; the normalized growth under setting [15] was 1.01; the normalized growth under setting [16] is 1.02. Also, the normalized growth reads like this: under setting [17], 1.02; under setting [18], 0.91; under setting [19], 0.993; under setting [20], 1.04; under setting [21], 1.01; under setting [22], 1.03. Moreover, the normalized growth is 1.13 under setting [23], 0.9 under setting [24], 1.03 under setting [25] and 1.16 under setting [26].
With `O=C(c1cc(O)c(O)c([N+](=O)[O-])c1)c1ccccc1F`, the normalized growth reads like this: under setting [27], 0.964; under setting [28], 0.953; under setting [29], 0.98; under setting [30], 0.978; under setting [6], 0.977; under setting [31], 0.886. The normalized growth under setting [32] was 0.966; the normalized growth under setting [33] was 0.985; the normalized growth under setting [34] was 0.97; the normalized growth under setting [35] is 0.969; the normalized growth under setting [36] is 0.996; the normalized growth under setting [25] was 0.99.
Turning to `Cc1ccc(C(=O)O[C@H](C(=O)O)[C@H](OC(=O)c2ccc(C)cc2)C(=O)O)cc1`, the normalized growth under setting [27] was 1.01; the normalized growth under setting [28] was 1; the normalized growth under setting [4] was 1.01; the normalized growth under setting [29] was 1.03; the normalized growth under setting [30] is 1.01; the normalized growth under setting [31] was 1.01. The normalized growth runs as follows: under setting [32], 0.99; under setting [33], 1; under setting [34], 1; under setting [35], 1; under setting [36], 0.997; under setting [24], 0.999.
`Cc1ccc(C(=O)c2ccccc2[N+](=O)[O-])cc1`: the normalized growth was 0.989 under setting [1]; 0.99 under setting [2]; 0.983 under setting [3]; 0.957 under setting [4]; 0.979 under setting [5]; 0.982 under setting [6]. In addition, the normalized growth runs as follows: under setting [7], 0.797; under setting [8], 0.964; under setting [9], 0.987; under setting [10], 0.99; under setting [11], 0.943; under setting [12], 0.913. Moreover, the normalized growth under setting [13] was 0.995; the normalized growth under setting [14] was 0.9; the normalized growth under setting [15] was 0.948; the normalized growth under setting [16] is 0.96; the normalized growth under setting [17] is 0.98; the normalized growth under setting [18] was 0.98. Also, the normalized growth runs as follows: under setting [32], 0.622 (active); (S. cerevisiae deletion strains, locus YNL128W, strain TEP1, hits give low values) 1.01; under setting [19], 0.954; under setting [20], 0.934; under setting [21], 0.997; under setting [22], 0.939. Besides, the normalized growth reads like this: under setting [23], 0.779; under setting [24], 0.946; under setting [25], 0.828 (active); under setting [26], 0.8; (S. cerevisiae strains, strain wild type, hits give low values) 1.
`CCOC(=O)CSc1nnc(-c2cc(C(C)(C)C)nn2Cc2cccc(C)c2)n1C1CCCCC1`: the normalized growth was 1.03 under setting [1]; 0.989 under setting [2]; 1.01 under setting [3]; 1 under setting [4]; 0.997 under setting [5]; 1.01 under setting [6]. Further, the normalized growth is, setting by setting: under setting [31], 0.993; under setting [7], 0.92; under setting [8], 0.986; under setting [9], 0.994; under setting [10], 0.994; under setting [11], 0.98. In addition, the normalized growth under setting [12] was 0.909; the normalized growth under setting [13] was 0.99; the normalized growth under setting [14] is 0.975; the normalized growth under setting [15] was 0.901; the normalized growth under setting [16] is 1.02; the normalized growth under setting [17] was 0.998. Also, the normalized growth under setting [18] was 1; the normalized growth under setting [19] was 1.02; the normalized growth under setting [20] is 1; the normalized growth under setting [21] was 0.994; the normalized growth under setting [22] was 0.987; the normalized growth under setting [24] was 1.03. The normalized growth under setting [25] is 0.968 and the normalized growth under setting [26] was 1.01.
